# Source: PubChem
# A selection: hits, their analogues and other compounds. The true share with any hit is near 19%.
# IL1B secr inh – inflammasome signaling inhibition, IL-1 beta readout; THP-1 LPS/ATP IL-1B secretion, AlphaLISA, 16 h; hits give low values; activity change, % at 57.5 µM; actives 4.7% (n = 360,000); in the data active means activity change below about -50%; inconclusive means mostly about -30% to -49%; further: on the % scale 0 is the no-effect control and ±100 the full control effect
#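 Secreted IL-1B measured by AlphaLISA bead assay after 16 h compound exposure of THP-1 cells; compounds (final up to 57.5 uM) added 1 h before LPS (250 ng/mL) and ATP (1.25 mM) stimulation; lower signal means less secretion.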
# TGFb inhibitor – inhibitors of TGF-b signaling; HepG2 CAGA-GFP TGF-b/SMAD3 reporter, GFP fluorescence, 18 h; TGF-beta stimulated, 500 pg/mL final; Potency, µM (titrated, usually from 46.1 µM), without a hit: top-dose activity, negative = inhibition, actives largely listed as inhibitors; actives 1.2% (n = 410,000); AID 588855; further: potency means the concentration at half of the fitted maximal effect; on the % scale 0 is the no-effect control and ±100 the full control effect; nearly all actives have a fitted effect of over 65% in size
#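 HEPG2 CAGA-GFP reporter cells (1000/well, DMEM with 1% FBS) received compounds, then recombinant TGF-beta at 500 pg/mL final for 18 hours at 37 degrees C. Per-cell GFP summed per well was normalised to unstimulated and stimulated DMSO controls before curve fitting.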
# DT40 TDP1 CPT – DT40-hTDP1 cell growth loss with CPT. actives 12% (n = 420,000). chicken DT40 Tdp1-/-;hTDP1 cells + 20 nM CPT, ATP luminescence, 48 h. Potency, µM (top dose mostly 46.2 µM), without a hit: at the highest dose activity change, negative = growth inhibition, actives largely listed as inhibitors. AID 686979; further: potency means the concentration at half of the fitted maximal effect; on the % scale 0 is the no-effect control and ±100 the full control effect; nearly all actives have a fitted effect of over 55% in size
#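 Chicken DT40 Tdp1-/- cells complemented with human TDP1, 400 cells/well, exposed to compounds plus 20 nM camptothecin for at least 48 h at 37 C; viability read as ATP content by CellTiter-Glo luminescence.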
# ASM inhibitor – blocks human secretory acid sphingomyelinase; P17405; placental ASM, HMU-PC fluorogenic substrate, 60 min; actives 0.006% (n = 340,000); Potency, µM (titrated, usually from 57.5 µM), for the others: at the highest dose activity change, negative = inhibition, most hits filed as inhibitors; further: potency means the concentration at half of the fitted maximal effect
# Target sequence (P17405 47-631 limits assumed): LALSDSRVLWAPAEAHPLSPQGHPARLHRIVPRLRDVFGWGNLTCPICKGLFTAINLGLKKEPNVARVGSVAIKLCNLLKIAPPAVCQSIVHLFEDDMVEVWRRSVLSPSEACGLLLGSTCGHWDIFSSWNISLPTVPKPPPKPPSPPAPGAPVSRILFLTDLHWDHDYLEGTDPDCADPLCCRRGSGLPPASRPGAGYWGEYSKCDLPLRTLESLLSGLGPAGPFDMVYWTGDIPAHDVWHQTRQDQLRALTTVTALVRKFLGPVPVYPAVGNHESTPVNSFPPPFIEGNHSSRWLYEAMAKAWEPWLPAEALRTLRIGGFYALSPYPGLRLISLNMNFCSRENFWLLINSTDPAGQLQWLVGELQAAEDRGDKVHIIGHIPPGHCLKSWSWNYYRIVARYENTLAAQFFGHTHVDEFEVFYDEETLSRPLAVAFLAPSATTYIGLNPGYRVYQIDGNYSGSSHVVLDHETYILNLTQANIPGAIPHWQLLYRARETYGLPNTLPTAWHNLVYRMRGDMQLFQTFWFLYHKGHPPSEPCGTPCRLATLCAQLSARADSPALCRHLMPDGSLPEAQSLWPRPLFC
#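 Human placenta-derived ASM enzyme was preincubated with compound for 10 minutes at room temperature, then given fluorogenic substrate HMU-PC0 (9 uM final) for 60 minutes at 37 °C; a pH 10 stop preceded fluorescence reading at Ex 386/Em 447 nm.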
# TDP1 cell noCPT – qHTS for Inhibitors of human tyrosyl-DNA phosphodiesterase 1 (TDP1): qHTS in cells in absence of CPT. AID 686978, 2013. Potency, µM (highest dose often 46.2 µM), without a hit: top-dose activity change, negative = growth inhibition, most hits filed as inhibitors. actives 15% (n = 420,000). DT40 Tdp1-/- hTDP1 cells, no CPT, ATP luminescence, 48 h; further: potency means the concentration at half of the fitted maximal effect; on the % scale 0 is the no-effect control and ±100 the full control effect; nearly all actives have a fitted effect of over 55% in size
#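 Compound effects on proliferation are scored in DT40 Tdp1-/-;hTDP1 cells in the absence of CPT. ATP levels (CellTiter-Glo luminescence) are recorded after a ≥48 hr, 37 °C incubation.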
# HepG2 tox – counter-screen for TGF-b inhibitors: cytotoxicity in HepG2 cells | HepG2 CAGA-GFP viability, ATP luminescence, 18 h | Potency, µM (doses to about 46.1 µM), for the others: at the top dose activity change, negative = cytotoxicity, usual class: cytotoxic | actives 0.76% (n = 410,000); further: potency means the concentration at half of the fitted maximal effect
#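 HepG2 CAGA-GFP cells (1000/well, DMEM with 1% FBS) received compound, then TGF-beta at 500 pg/mL final, and were incubated 18 hours at 37 degrees C. Viability was read by CellTiter-Glo luminescence. Media-only wells were set as complete cell-killing and DMSO as no toxicity.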
# Active calls of the source: *; u = inconclusive; x = no result given; [ ] = dose if it differs, or a comment. Unless noted, the call rests on the fitted dose curve; in most records, active means well fitted curve in the direction sought with a large enough effect; inconclusive means small, poorly fitted or top-dose-only effect, or another doubt; inactive means no such curve, though single readings can be large; an effect the other way counts as inactive or inconclusive.
SMILES,IL1B secr inh,TGFb inhibitor,DT40 TDP1 CPT,ASM inhibitor,TDP1 cell noCPT,HepG2 tox
COc1cc2cc(C)nc(Cc3cccc4ccccc34)c2cc1OC,-8,u,15µM*,1%,23µM*,-24%
CC(=O)NC1=C(C#N)CCC1,x,-10%,8%,x,-16%,-16%
COc1ccc(N(CC(=O)NCc2ccccc2)C(=O)CCC(=O)Nc2cc(C)ccn2)c(OC)c1,-21,17%,u,3%,u,-7%
O=c1c(-c2ccc(F)cc2)nc2cnc(N3CCNCC3)nc2n1-c1ccccc1,x,x,15µM*,x,u,x
CCN(C(=S)Nc1ccccc1F)C1CCCCC1,-8,-24%,u,3%,23µM*,0%
COc1cc(CN2CC(=O)N(c3cccc(Cl)c3C)C2=S)cc(OC)c1OC,-5,-19%,23µM*,-4%,u,-22%
Cc1cccc(N2CCN(S(=O)(=O)c3cc(C(=O)Nc4ccccc4Cl)ccc3F)CC2)c1C,x,0%,u,x,23µM*,-2%
CCCNC(=O)C1CCC(Cn2c(=O)c3sccc3n(CC(=O)N(CC)CC)c2=O)CC1 (stereo not drawn),x,-23%,-21%,x,-4%,-1%
Nc1nonc1C(=Nc1ccc(Br)cc1)NO,-21,-3%,26µM*,-12%,u,0%
CCOc1ccccc1NC(=O)c1cc(-c2cc(OC)c(OC)c(OC)c2)nc2ccccc12,1,-5%,10µM*,-17%,7.3µM*,3%
Cc1cccc(N=C2C(=O)Nc3c(Cl)cccc32)c1,19,u,u,4%,29µM*,-54%
CSc1cccc(Nc2nc3c(S(=O)(=O)c4ccccc4)nnn3c3ccc(Cl)cc23)c1,x,7%,u,x,u,7%
CC(=O)C[C@@H]1SC[C@H](c2ccccc2)N1S(=O)(=O)c1ccc(C)cc1,-9,x,15µM*,x,15µM*,x
O=C(CSc1nc(-c2ccc(Cl)cc2)nc2c1Cc1ccccc1O2)N1CCCCC1,x,4%,1%,x,-14%,-3%
CCc1ccccc1NC1c2ccccc2C(=O)N1Cc1ccco1 (stereo not drawn),5,5%,-5%,-2%,u,7%
Nc1nc(N)c2ncc(C(=O)CCc3ccccc3)nc2n1,19,16%,13µM*,68%,u,0%
CCOc1cc(C(=O)N(CC)CC(=O)Nc2c(F)cccc2F)ccc1OCC(=O)N1CCOCC1,3,u,-12%,-5%,-10%,1%
O=C(NCC1CCCO1)c1cc(-c2ccccc2F)no1 (stereo not drawn),31,-1%,u,-1%,u,-25%
CC(=O)NC(CC(=O)OCC(=O)c1cc(C)ccc1C)c1ccccc1 (stereo not drawn),17,-3%,u,0%,-4%,-2%
COc1ccc(NC(=O)N(Cc2cc3ccc(OC)cc3[nH]c2=O)CC2CCCO2)cc1 (stereo not drawn),-17,6%,18µM*,-7%,13µM*,4%
COc1ccc(-c2nnn(CC(=O)NC(=O)NC3CCCCC3)n2)cc1OC,14,-28%,u,-4%,u,-2%
Cc1ccc(-n2cccn2)c(CN2CCCC(C(=O)c3sccc3C)C2)c1 (stereo not drawn),-95*,u,23µM*,1%,23µM*,-21%
CC1Cc2nc(SCC(=O)NCC3CCCO3)n(C)c(=O)c2S1 (stereo not drawn),9,0%,4%,1%,-3%,-43%
O=C(CCN1C(=O)/C(=C/c2ccccc2F)SC1=S)N[C@@H](CO)Cc1ccccc1,-99*,u,u,-9%,16µM*,-13%
Cc1ccc(Cl)cc1-n1ncc2c(NCCC3=CCCCC3)ncnc21,x,u,16µM*,x,u,-41%
SMILES,IL1B secr inh,TGFb inhibitor,DT40 TDP1 CPT,ASM inhibitor,TDP1 cell noCPT,HepG2 tox
CSc1ccc(CCNS(=O)(=O)c2cc(-c3cc(C)no3)ccc2C)cc1,x,u,u,x,21µM*,-24%
CCC1(c2ccccc2)NC(=O)N(CC(=O)NC2CCCCCC2)C1=O (stereo not drawn),17,-9%,4%,3%,8%,1%
Cc1cc(C)cc(NC(=O)CN2C(=O)c3ccccc3Sc3ncccc32)c1,x,0%,u,x,u,-13%
COc1cc(/C=C2\CCCc3c2nc2ccccc2c3C(=O)O)cc(OC)c1O,15,0%,u,-4%,u,-4%
C/C=C/c1ccc(OCCOc2cc(C=O)ccc2OC)c(OC)c1,-11,u,u,-11%,26µM*,-22%
Cc1cccc(OCC(=O)N/N=C/c2ccc3c(c2)OCO3)c1,2,-12%,1%,2%,-17%,0%
CN1CCC(N(C)S(=O)(=O)c2ccc(NC(=O)COc3ccc(Br)cc3Cl)cc2)CC1,-63*,u,26µM*,-3%,16µM*,-83%
CC1(C)CC(=O)c2cc(-c3nc(-c4ccc(Cl)cc4)cs3)c(=O)n(-c3ccc(F)cc3)c2C1,x,3%,u,x,u,3%
CCOc1cc(N2CCOCC2)c(OCC)cc1NC(=O)Cc1ccc(OC)c(OC)c1,0,-23%,u,3%,23µM*,-9%
CN(C)c1ccc(C(=N)Cc2ccc3ccccc3n2)cc1,29,3%,21µM*,x,u,-39%
CC(=O)Nc1ccc(S(=O)(=O)N2CCC(C(N)=O)(N3CCCCC3)CC2)cc1,1,-2%,-2%,0%,-2%,-25%
Cc1ccc(-c2nc3ccc(Cl)cn3c2Cc2ccsc2)cc1,5,u,u,x,u,-17%
O=c1c(O)c(-c2ccc(O)c(O)c2)oc2c(OC[C@@H]3O[C@@H](O)[C@@H](O)[C@H](O)[C@H]3O)c(O)cc(O)c12,x,x,-2%,x,-8%,x
COc1ccc(NC(=O)c2oc3ccccc3c2NC(=O)c2cc3ccccc3o2)c(OC)c1,x,38%,17%,x,-19%,-4%
